Results on 104 compounds are retold here after PubChem BioAssay AID504834 (National Center for Advancing Translational Sciences (NCATS), 2011).

Where “and” joins values, the source holds several entries; their conditions need not be identical. Equal values may be shown once. Out of some 320,000 compounds screened, about 22,000 (6.9%) were called active. Roughly 27% stayed inconclusive and do not appear here. The call rests on the fitted dose curve; in most records, active means well fitted inhibition curve with a large enough effect; inconclusive means small, poorly fitted or top-dose-only effect, or another doubt; inactive means no such curve, though single readings can be large or run the other way. What follows is part of a selection rich in actives, with near analogues and random picks from the rest. A call without a number means that no potency is given here.
Potency means the concentration at half of the fitted maximal effect.

The nature of the assay: Primary qHTS for delayed death inhibitors of the malarial parasite plastid, 96 hour incubation. The following applies: P. falciparum luciferase reporter growth; series mostly up to 28.7 µM. The essentials: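 Erythrocytes infected with luciferase-expressing P. falciparum were dispensed at 2% hematocrit and 0.05% parasitemia (final), then incubated with compounds 96 hours at 37 C in 5% CO2. Luminescence after detection reagent addition reported growth.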
On the technique in general: Quantitative high-throughput screening tests each substance at several concentrations.
Consider `O=C(NCCCN1CCOCC1)c1ccccc1NS(=O)(=O)c1ccc(Br)cc1`, for which the Potency entry is “inactive”.

`O=C(COC(=O)c1ncc(Cl)c(Cl)c1Cl)NCc1cccs1`: the Potency result was “inactive”.

As to `COc1cc(NS(=O)(=O)c2ccc(NC(=S)NC(=O)c3ccccc3)cc2)nc(OC)n1`, the Potency entry is “inactive”.

Turning to `O=C(COC(=O)c1cccs1)NCc1cccs1`, the Potency result was “inactive”.

Take `Cc1sc2nc(SCC(N)=O)n(C)c(=O)c2c1C`: the Potency result is “inactive”.

Turning to `NC(=O)C1(C(N)=O)OC1c1ccc(Cl)cc1Cl` (centres undefined), the Potency result was “inactive”.

`O=C(CSc1nnc(-c2ccccn2)n1-c1ccccc1)Nc1ccc2c(c1)OCO2`: the Potency entry was “inactive”.

Regarding `Cc1ccc(NS(=O)(=O)c2ccc(C(=O)NCCCN3CCOCC3)cc2)cc1`, the Potency result was “inactive”.

Regarding `CC(NC(=O)C1CCC(CNc2c(N3CCOCC3)c(=O)c2=O)CC1)c1ccccc1` (centres undefined), the Potency is 13.1 µM (active).

For the compound `Cc1c(S(=O)(=O)NC(C)c2ccccc2)c(=O)n(C)c(=O)n1C` (centres undefined), the Potency result was “inactive”.

`CC(C)N(Cc1nnc(-c2ccccc2Br)o1)C(=O)c1cc(Cl)nc2ccccc12`: the Potency was 14.7 µM (active).

`O=C(Nc1ccc2c(c1)CCC2)c1cccc(S(=O)(=O)N2CCN(c3ccc(F)cc3)CC2)c1`: the Potency was 9.28 µM (active).

With `CCN(CC(=O)NCc1ccc(Cl)cc1)C(=O)CSc1ccccc1`, the Potency result is “inactive”.

Regarding `CC(Sc1nnc(-c2ccccc2F)n1C1CC1)C(N)=O` (centres undefined), the Potency result is “inactive”.

Regarding `CCCCCc1ccc(-c2cn(Cc3ccc4ccccc4c3)nn2)cc1`, the Potency entry was “inactive”.

As for `CCOC(=O)c1ccccc1NC(=O)COC(=O)CCC(=O)N1CCOCC1`, the Potency result is “inactive”.

As for `c1ccc(C2=Nc3cccc4cccc(c34)N2)cc1`, the Potency was 11.7 µM (active).

In the case of `COc1cccc2c(=O)n(CC(=O)N3CCCCCC3)ccc12`, the Potency entry is “inactive”.

With `CCOC(=O)N1CCN(c2c(NCCN3CCN(c4ccccc4F)CC3)c(=O)c2=O)CC1`, the Potency entry is “inactive”.

`COc1ccc(-n2ncc3c2CC(C)(C)CC3NC(=O)CCc2c(C)noc2C)cc1` (centres undefined): the Potency result is “inactive”.

For the compound `CCOc1ccc(N(CC(=O)NCCOc2ccccc2OC)S(=O)(=O)c2ccccc2)cc1`, the Potency result was “inactive”.

Turning to `COc1ccc(Cl)cc1C(=O)NCc1cn(C)nc1C`, the Potency entry was “inactive”.

Turning to `Cc1c(NC(=O)Nc2ccccc2)cccc1[N+](=O)[O-]`, the Potency result was “inactive”.

For `Oc1c(Cl)cc(Cl)c(Cl)c1Cc1c(O)c(Cl)cc(Cl)c1Cl`, the Potency was 12 µM (active) and 9.28 µM (active).

In the case of `O=C(c1ccc(NS(=O)(=O)c2ccc3[nH]c(=O)[nH]c3c2)cc1)N1CCCCC1`, the Potency result is “inactive”.

As for `CCC(=O)c1cc(F)ccc1OCC(=O)Nc1ccc2c(c1)OCCO2`, the Potency result is “inactive”.

For `O=C(COc1ccc(Cl)cc1Cl)N/N=C/c1ccccn1`, the Potency result was “inactive”.

For the compound `C=CCSc1ccc(S(=O)(=O)N2CCN(C)CC2)cn1`, the Potency result is “inactive”.

As for `CC(C)[C@@H]1COC(c2cccc(C3=N[C@H](C(C)C)CO3)c2)=N1`, the Potency result is “inactive”.

With `O=C(Nc1ccc(F)cc1)N1CCCC(c2nc3c(nnn3Cc3ccccc3Cl)c(=O)[nH]2)C1` (centres undefined), the Potency entry was “inactive”.

`O=S(=O)(Nc1ccc2nc(N3CCOCC3)sc2c1)c1ccccc1`: the Potency entry is “inactive”.

For the compound `O=C(NCc1ccccc1)[C@@H]1CSC2c3ccccc3C(=O)N21` (some centres undefined), the Potency result was “inactive”.

On to `O=C(CSc1nc(-c2ccccc2)cs1)Nc1cccc([N+](=O)[O-])c1`, for which the Potency was 10.4 µM (active).

In the case of `O=C1CN(C(=O)CN2C(=O)NC3(CCCCC3)C2=O)c2ccccc2N1`, the Potency was 14.7 µM (active).

Regarding `CCOC(=O)c1c(NC(=S)Nc2ccccc2C)sc2c1CCC2`, the Potency entry was “inactive”.

With `Cc1ccc(NC(=O)C2CCCN(S(=O)(=O)c3c(C)noc3C)C2)c(C)c1` (centres undefined), the Potency result is “inactive”.

On to `COc1ccc(CCNCc2c(-c3ccccc3)n(C)c3ccccc23)cc1`, for which the Potency was 10.4 µM (active).

For `COc1ccc(CNC(=O)C(C)NCc2ccccc2Cl)cc1` (centres undefined), the Potency entry was “inactive”.

On to `O=C(COc1ccc(S(=O)(=O)N2CCCCC2)cc1)NCc1ccccn1`, for which the Potency result was “inactive”.

For `O=C(O)c1ccc(N/N=C/c2cn(-c3ccccc3)nc2-c2cccs2)cc1`, the Potency was 0.465 µM (active).

As to `O=C(CN1C(=O)NC2(CCCCCC2)C1=O)NCc1cccs1`, the Potency entry was “inactive”.

Turning to `COc1cc(OC)cc(-c2c(-c3cccs3)c3cc(-c4ccc(OC)cc4F)ccc3n2C)c1`, the Potency was 5.86 µM (active).

In the case of `Cc1ccc(S(=O)(=O)N(C)CC(=O)OCC(=O)N2CC(=O)Nc3ccccc32)cc1`, the Potency entry is “inactive”.

As to `CCCn1c2ccccc2c2cnn(CC(=O)NCCCN3CCCCC3CC)c(=O)c21` (centres undefined), the Potency result was “inactive”.

Turning to `O=c1[nH]c(=O)n(Cc2ccco2)c2c1C(C(F)(F)F)(C(F)(F)F)N=C(c1ccco1)N2`, the Potency result is “inactive”.

In the case of `COc1ccc(CCNC(=O)c2nnc(CS(=O)(=O)c3ccccc3)o2)cc1OC`, the Potency entry was “inactive”.

Turning to `Cc1cc(=O)[nH]c(SCC(=O)Nc2ccc(Br)cc2)n1`, the Potency entry is “inactive”.

Take `CCCCCCSc1ccc([C@@H]2[C@@H]3C(=O)N(CC)C(=O)[C@@H]3[C@]3(C(=O)OC)CCCCN23)cc1OC`: the Potency was 6.57 µM (active).

On to `COC(=O)Cn1cnc2scc(-c3ccc(C)c(C)c3)c2c1=O`, for which the Potency was 10.4 µM (active).

Take `CCC(=O)Nc1cc(C(F)(F)F)ccc1N1CCCC1`: the Potency result was “inactive”.

Take `Cc1ccc(CN2CC(C(=O)NNC(=O)Cn3ccc(C(F)(F)F)n3)CC2=O)cc1` (centres undefined): the Potency result was “inactive”.

For `Cc1ccc(C2Nc3ccccc3C(=O)N2CCN2CCNC2=O)cc1` (centres undefined), the Potency entry was “inactive”.

`CC(=O)c1ccc(N2CCN(C(=O)CCNC(=O)Cn3ccc4ccccc4c3=O)CC2)cc1`: the Potency result is “inactive”.

`O=C(CSc1ncnc2c1oc1ccccc12)NC1CCCC1`: the Potency entry was “inactive”.

As for `O=C(NCc1cccnc1)C12CC3CC(CC(C3)C1)C2`, the Potency result was “inactive”.

As to `CC(NC(=O)c1ccc(S(=O)(=O)Nc2ccccc2)cc1)c1ccc(S(N)(=O)=O)cc1` (centres undefined), the Potency result was “inactive”.

Regarding `CCOc1ccc2sc(NS(=O)(=O)c3ccc(N)cc3)nc2c1`, the Potency result is “inactive”.

Take `O=C(c1cccc(-n2cccc2)c1)N1CCN(S(=O)(=O)c2ccc(F)cc2)CC1`: the Potency result was “inactive”.

On to `CN(C)CCCNC(=S)N1CCC(c2nc3ccccc3[nH]2)CC1`, for which the Potency entry is “inactive”.

Turning to `O=C(Cn1c(-c2cscn2)nc2ccccc21)Nc1ccc(Cl)cc1`, the Potency entry was “inactive”.

On to `CC(C)(C)n1nnnc1C(c1ccc(F)cc1)N1CCN(Cc2ccc3c(c2)OCO3)CC1` (centres undefined), for which the Potency entry is “inactive”.

In the case of `Cc1cccc(NC(=O)c2cccc(C(=O)Nc3cccc(C)c3C)n2)c1C`, the Potency result was “inactive”.

Take `COc1cc(NC(=O)C2CCN(c3cnccn3)CC2)cc(OC)c1`: the Potency is 2.62 µM (active).

For the compound `CCN(CCO)C(=S)Nc1cc(C(=O)OC)ccc1C(=O)OC`, the Potency result is “inactive”.

Consider `CCCCn1c(N)c(N(CCC(C)C)C(=O)c2ccc([N+](=O)[O-])o2)c(=O)[nH]c1=O`, for which the Potency entry is “inactive”.

`COc1cccc(CC2(CO)CCCN(CC3=Cc4cc(OC)ccc4OC3)C2)c1` (centres undefined): the Potency result was “inactive”.

`Cc1ccc(OCC(=O)NCCCNC(=O)c2ccco2)cc1C`: the Potency entry is “inactive”.

As for `CCOC(=O)C1=C(c2ccc(OC)cc2)C(=O)c2ccccc2C1=O`, the Potency result was “inactive”.

As for `COc1cccc(NC(=O)CN(C)C(=O)c2cc(C3CC3)nn2-c2ccccc2)c1`, the Potency entry was “inactive”.

Turning to `Cc1ccc(S(=O)(=O)N[C@@H](Cc2ccccc2)C(=O)N2CCC(C(=O)N[C@H](C(=O)O)C(C)O)CC2)cc1` (some centres undefined), the Potency entry was “inactive”.

Regarding `COc1ccc(S(=O)(=O)NCCOc2ccccc2)cc1F`, the Potency result is “inactive”.

For the compound `CCN(CC)S(=O)(=O)c1ccc(N2CCOCC2)c(NC(=O)C2COc3ccccc3O2)c1` (centres undefined), the Potency entry is “inactive”.

In the case of `O=C(CSc1nc2[nH]ncc2c(=O)[nH]1)Nc1ccc(F)cc1`, the Potency entry is “inactive”.

Consider `COc1ccc(C2CC(c3cccs3)=NN2C(=O)CSc2nncs2)cc1OC` (centres undefined), for which the Potency is 10.4 µM (active).

As for `Cc1ccc(C)c(NC(=O)C(c2ccccc2)N2CCN(CC(=O)NC3CC3)CC2)c1` (centres undefined), the Potency is 14.7 µM (active).

In the case of `COc1ccc(C(=O)NC2CC(C)(C)Cc3c2cnn3-c2ccccc2C)o1` (centres undefined), the Potency result was “inactive”.

In the case of `Cc1cc(=O)[nH]c(N/N=C/c2c(C)nn(-c3ccccc3Cl)c2Cl)n1`, the Potency is 2.94 µM (active).

With `COc1ccc(CCNC(=O)CCc2cn(C)c3ccccc23)c(OC)c1`, the Potency result is “inactive”.

Take `Cc1ccc(CSCCNC(=O)CN(c2ccc(F)cc2)S(C)(=O)=O)cc1`: the Potency result is “inactive”.

Consider `N=c1c2c3c(sc2ncn1N)CCCCC3`, for which the Potency was 3.7 µM (active).

For the compound `COc1ccc(Cl)cc1C(=O)OCC(=O)NCc1cccs1`, the Potency result is “inactive”.

Take `COc1ccc(N(C(=O)CNC(=O)c2ccco2)C(C(=O)NCC2CCCO2)c2ccccc2)cc1Cl` (centres undefined): the Potency entry is “inactive”.

In the case of `COC(=O)c1sc(SC)c(S(=O)(=O)C(C)C)c1N/N=C(\C#N)S(=O)(=O)c1ccccn1`, the Potency result is “inactive”.

As to `N#CCCN(C(=O)COC(=O)C1CCN(c2ccc(C(F)(F)F)cn2)CC1)c1ccc(F)cc1`, the Potency entry was “inactive”.

With `CN(CC(=O)Nc1c(Cl)cccc1Cl)C(=O)CNC(=O)C1CCCCC1`, the Potency result is “inactive”.

On to `O=C(c1cccnc1NCc1ccccc1)N1CCOCC1`, for which the Potency entry was “inactive”.

In the case of `Cc1nn(Cc2ccc(Cl)cc2)c(Cl)c1/C=N/NC(=O)CNc1ccccc1F`, the Potency is 9.28 µM (active).

On to `Cc1ccccc1NCC(=O)N/N=C\c1ccc([N+](=O)[O-])s1`, for which the Potency entry was “inactive”.

For the compound `C/C(=N\NC(=O)Cc1ccc(Br)cc1)c1cccnc1`, the Potency entry was “inactive”.

With `CSCCC(NC(=O)c1ccccc1)C(=O)N1CCN(Cc2ccc(Cl)cc2)CC1` (centres undefined), the Potency was 1.65 µM (active).

Take `CCn1c(=O)c2cc(C(=O)Nc3cccc(C(C)=O)c3)sc2c2ccccc21`: the Potency entry is “inactive”.

As for `CCCn1cc(SCC(N)=O)c2ccccc21`, the Potency entry was “inactive”.

Turning to `CSc1ccc(Cl)c(C(=O)OCC(=O)N2CCNC2=O)c1`, the Potency entry is “inactive”.

As for `COc1ccc2c(C)cc3nnnn3c2c1`, the Potency entry is “inactive”.

On to `CCOc1ccc2nc(NCCNS(=O)(=O)c3ccccc3)c(C#N)cc2c1`, for which the Potency was 13.1 µM (active).

Regarding `O=C(NCCc1ccccn1)c1cccnc1Oc1ccc(Cl)cc1`, the Potency result was “inactive”.

As to `Cc1nccn1CCCNC(=O)CC1C(=O)NCCN1Cc1ccc(Cl)c(F)c1` (centres undefined), the Potency result is “inactive”.

With `Cc1cccc(N(C(=O)Cn2nnc(-c3ccc(C)o3)n2)C(C(=O)NC2CCCC2)c2ccncc2)c1` (centres undefined), the Potency result is “inactive”.

Take `Cc1ccc(C)c(NC(=O)COC(=O)CSc2ccccc2)c1`: the Potency entry was “inactive”.

Take `CCCOc1cccc(C(=O)Nc2ccccc2C(=O)N2CCN(C)CC2)c1`: the Potency entry is “inactive”.

For the compound `Cc1c(C(C)CCCO)oc(=O)c2c1Oc1c(C)c(C(C)C[C@@H](C)O)oc(=O)c1C2` (some centres undefined), the Potency result is “inactive”.

For the compound `COc1ccc(C(=O)NCC(c2ccco2)N2CCc3ccccc32)cc1OC` (centres undefined), the Potency entry is “inactive”.

With `CCO[C@@H]1OC(C(=O)N2CCOCC2)=C[C@H](C)[C@H]1CCCO`, the Potency entry was “inactive”.

In the case of `CCC(C)N(C(=O)CSc1ncnc2c1cnn2-c1ccccc1)C1CCS(=O)(=O)C1` (centres undefined), the Potency entry was “inactive”.
